# Data taken from PubChem BioAssay (NCATS).
# Records with an inconclusive call do not appear. Where a call stands in place of a potency, no number is given. Calls of active or inactive are those of the source. Unless noted, the call rests on the fitted dose curve; in most records, active means well fitted curve in the direction sought with a large enough effect; inconclusive means small, poorly fitted or top-dose-only effect, or another doubt; inactive means no such curve, though single readings can be large; an effect the other way counts as inactive or inconclusive.
# Experiments:
# [1] = biological target: Catechol O-methyltransferase (Homo sapiens) (UniProt P21964); experiment: Confirmatory Screen for Target Class Profiling of Small Molecule Inhibitors of Methyltransferases (AID 1745852); details: MTase-Glo luminescence, SAH detection, recombinant enzyme; measured here: COMT max response; stronger effect = lower value
# Catechol O-methyltransferase (Homo sapiens), sequence (P21964 whole entry, looked up): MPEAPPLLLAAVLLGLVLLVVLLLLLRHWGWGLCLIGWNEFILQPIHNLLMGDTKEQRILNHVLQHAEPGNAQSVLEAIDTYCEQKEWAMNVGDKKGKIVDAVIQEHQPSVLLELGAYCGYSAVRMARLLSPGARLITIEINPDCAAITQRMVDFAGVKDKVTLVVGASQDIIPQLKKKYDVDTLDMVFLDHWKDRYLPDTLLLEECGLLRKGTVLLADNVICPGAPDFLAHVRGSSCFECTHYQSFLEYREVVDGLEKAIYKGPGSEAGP
# [2] = biological target: Guanidinoacetate N-methyltransferase (Homo sapiens) (UniProt Q14353); experiment: as above; details: MTase-Glo luminescence, SAH detection, recombinant enzyme; activity change, negative = inhibition: at 57.3 µM (top of the series) unless noted; series mostly up to 57.3 µM
# [3] = biological target: Nicotinamide N-methyltransferase (Homo sapiens) (UniProt P40261); experiment: as above; details: MTase-Glo luminescence, SAH detection, recombinant enzyme; measured here: NNMT max response; stronger effect = lower value
# Nicotinamide N-methyltransferase (Homo sapiens), sequence (P40261 whole entry, looked up): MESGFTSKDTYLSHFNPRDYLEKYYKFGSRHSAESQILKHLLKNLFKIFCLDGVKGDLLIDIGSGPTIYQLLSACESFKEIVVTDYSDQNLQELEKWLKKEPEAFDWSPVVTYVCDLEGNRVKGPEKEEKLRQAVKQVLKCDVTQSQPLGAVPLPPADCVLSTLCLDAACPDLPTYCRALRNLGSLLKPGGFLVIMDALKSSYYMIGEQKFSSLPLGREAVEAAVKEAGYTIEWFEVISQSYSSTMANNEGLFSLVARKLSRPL
# [4] = biological target: Phenylethanolamine N-methyltransferase (Homo sapiens) (UniProt P11086); experiment: as above; details: MTase-Glo luminescence, SAH detection, recombinant enzyme; measured here: PNMT max response; stronger effect = lower value
# Phenylethanolamine N-methyltransferase (Homo sapiens), sequence (P11086 whole entry, looked up, the tested form may be a part): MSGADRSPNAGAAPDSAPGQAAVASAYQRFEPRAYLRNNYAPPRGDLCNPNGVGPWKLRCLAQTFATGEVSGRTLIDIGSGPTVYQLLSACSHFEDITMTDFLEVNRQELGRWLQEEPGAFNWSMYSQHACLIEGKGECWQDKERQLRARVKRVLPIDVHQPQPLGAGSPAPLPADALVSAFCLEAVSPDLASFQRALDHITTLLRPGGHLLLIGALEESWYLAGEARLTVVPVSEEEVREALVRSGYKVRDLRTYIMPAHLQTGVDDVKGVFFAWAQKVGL
# [5] = Primary qHTS for inhibitors of nuclear receptor binding SET domain protein 2 (NSD2) in an RCH-ACV wild type WT cells (2C) (AID 1645877); details: RCH-ACV (leukaemia line) NSD2 WT (2C) viability, CellTiter-Glo, 72 h; series mostly up to 44.9 µM; further: nearly all actives have a fitted effect of over 70% in size; further: potency means the concentration at half of the fitted maximal effect
# [6] = biological target: Glucocorticoid receptor (Homo sapiens) (UniProt P04150); experiment: GR-GFP Redistribution (AID 450;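 active means compounds whose dose series gives a full or clear partial fitted curve of increased nuclear translocation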; further: potency means the concentration at half of the fitted maximal effect); details: U2OS GR-GFP nuclear translocation, laser cytometry, 2 h
# Glucocorticoid receptor (Homo sapiens), sequence (P04150 whole entry, looked up): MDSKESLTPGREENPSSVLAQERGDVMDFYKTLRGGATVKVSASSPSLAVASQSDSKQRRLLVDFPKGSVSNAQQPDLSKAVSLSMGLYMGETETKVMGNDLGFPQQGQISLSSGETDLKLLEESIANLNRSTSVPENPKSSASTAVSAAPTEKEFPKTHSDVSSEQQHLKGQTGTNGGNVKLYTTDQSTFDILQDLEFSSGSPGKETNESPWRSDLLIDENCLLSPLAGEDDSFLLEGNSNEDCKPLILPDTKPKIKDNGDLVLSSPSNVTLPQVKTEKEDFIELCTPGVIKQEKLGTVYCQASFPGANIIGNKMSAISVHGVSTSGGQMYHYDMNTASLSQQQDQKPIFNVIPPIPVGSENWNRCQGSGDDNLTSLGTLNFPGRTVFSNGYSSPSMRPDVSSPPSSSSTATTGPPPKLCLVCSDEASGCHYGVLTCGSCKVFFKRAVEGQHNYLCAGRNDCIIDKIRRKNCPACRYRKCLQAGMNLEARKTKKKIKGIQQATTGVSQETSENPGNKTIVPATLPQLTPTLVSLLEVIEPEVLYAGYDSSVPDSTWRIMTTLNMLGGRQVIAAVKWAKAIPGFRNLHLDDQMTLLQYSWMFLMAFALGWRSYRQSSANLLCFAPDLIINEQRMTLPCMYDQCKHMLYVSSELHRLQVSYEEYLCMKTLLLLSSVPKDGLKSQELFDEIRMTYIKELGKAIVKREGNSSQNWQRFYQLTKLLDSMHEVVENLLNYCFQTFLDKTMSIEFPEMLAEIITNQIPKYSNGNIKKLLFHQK
# [7] = biological target: Guanine nucleotide-binding protein G(i) subunit alpha-1 (Homo sapiens) (UniProt P63096); experiment: qHTS Assay for Inhibitors of RGS12 GoLoco Motif Activity (Green Fluorophore) (AID 879); details: Galphai1/FITC-RGS12 GoLoco peptide, fluorescence polarization; series mostly up to 57.1 µM;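 further: negative values mean loss of peptide binding seen as reduced polarization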
# Guanine nucleotide-binding protein G(i) subunit alpha-1 (Homo sapiens), sequence (P63096 whole entry, looked up): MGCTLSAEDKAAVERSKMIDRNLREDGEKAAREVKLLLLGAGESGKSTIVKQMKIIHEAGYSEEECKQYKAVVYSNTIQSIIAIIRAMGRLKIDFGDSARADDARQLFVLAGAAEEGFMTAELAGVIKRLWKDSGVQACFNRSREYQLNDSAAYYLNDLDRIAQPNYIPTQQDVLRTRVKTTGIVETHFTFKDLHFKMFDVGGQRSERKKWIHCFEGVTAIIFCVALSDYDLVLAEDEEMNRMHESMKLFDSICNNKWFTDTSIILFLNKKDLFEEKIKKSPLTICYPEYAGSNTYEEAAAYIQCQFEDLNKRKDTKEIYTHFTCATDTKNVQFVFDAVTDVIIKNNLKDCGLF
# In short: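 A drop in FITC polarization marked displacement of the FITC-tagged RGS12 GoLoco peptide (10 nM) from Gαi1 (50 nM). Compounds were incubated 10 min at room temperature in Tris pH 7.5 buffer containing 150 mM NaCl, 0.1 mM GDP and 0.05% NP40; unlabeled peptide titration served as control.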
# [8] = biological target: Pyruvate kinase PKM (Homo sapiens) (UniProt P14618); experiment: qHTS Assay for Activators of Human Muscle Pyruvate Kinase (AID 954; active means well fitted curve in the direction sought with a large enough effect, not every such curve was filed as active); details: purified human muscle pyruvate kinase, luciferase-coupled luminescence, 1 h; series mostly up to 57.5 µM
# Pyruvate kinase PKM (Homo sapiens), sequence (P14618 whole entry, looked up): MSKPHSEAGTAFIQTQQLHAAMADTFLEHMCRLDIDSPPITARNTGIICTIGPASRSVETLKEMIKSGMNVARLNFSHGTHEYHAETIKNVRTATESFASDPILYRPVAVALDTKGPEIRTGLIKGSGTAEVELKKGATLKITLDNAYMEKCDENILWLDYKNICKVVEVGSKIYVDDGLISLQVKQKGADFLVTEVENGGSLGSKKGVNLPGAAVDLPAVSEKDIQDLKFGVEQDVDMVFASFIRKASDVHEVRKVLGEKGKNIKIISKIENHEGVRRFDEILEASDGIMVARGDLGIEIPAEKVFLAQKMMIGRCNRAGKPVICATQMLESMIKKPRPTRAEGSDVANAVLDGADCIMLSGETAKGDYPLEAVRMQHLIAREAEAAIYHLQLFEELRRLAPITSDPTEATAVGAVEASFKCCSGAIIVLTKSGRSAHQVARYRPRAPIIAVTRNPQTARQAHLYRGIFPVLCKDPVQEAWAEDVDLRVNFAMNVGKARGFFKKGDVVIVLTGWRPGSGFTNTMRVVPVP
# In short: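 ATP production by PKM2 detected via luciferase luminescence after 1 h room-temperature reaction (0.1 nM enzyme, PEP at Km 0.5 mM, ADP 0.1 mM, pH 7.2 imidazole buffer). Inhibition scaled to no-enzyme control; activation referenced to 0.3 nM enzyme wells.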
# [9] = biological target: alpha-glucosidase (Oryza sativa, rice) (UniProt Q653V4); experiment: Counterscreen for Glucocerebrosidase Inhibitors: qHTS Assay for Rice alpha-Glucosidase at pH 5.0 (AID 997); details: rice alpha-glucosidase enzyme activity; series mostly up to 76.9 µM
# In short: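 Endpoint fluorogenic assay at pH 5.0: compounds (0.7 nM to 77 uM) titrated against 4 nM rice enzyme and 400 uM 4-MU-alpha-glucoside for 20 min at room temperature; NaOH/glycine stop, read ex 365/em 440 nm, Hill-fitted AC50.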
# [10] = biological target: ATPase family AAA domain-containing protein 5 (Homo sapiens) (UniProt Q96QE3); experiment: Validation screen for small molecules that inhibit ELG1-dependent DNA repair in human embryonic kidney (HEK293T) cells expressing luciferase-tagged ELG1 (AID 493107); details: HEK293T ELG1-luciferase level, luminescence, 5-fluorouridine co-treatment, 16 h; series mostly up to 46.1 µM;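 further: cells co-treated with the DNA-damaging agent 5-fluorouridine alongside compound; inhibitors lower the ELG1-luciferase luminescence signal; nearly all actives have a fitted effect of over 70% in size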
# In short: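 Cells are dispensed in 1536-well format, then 5-fluorouridine and compound are pinned in. After a 16 hr incubation at 37 °C and 5% CO2, ONE-Glo is added and luciferase measured on a CCD imager.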
# [11] = qHTS for Inhibitors of ATXN expression: Validation (AID 588378); details: cell-based ATXN2 expression reporter assay, luminescence; series mostly up to 57.1 µM; further: nearly all actives have a fitted effect of over 75% in size
# In short: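 Compounds were pinned onto attached HEK293 cells carrying an ATXN2-firefly luciferase construct and incubated 24 hrs at 37 degrees C. Each well then received a fluorescent viability reagent followed by luciferase substrate for end-point luminescence.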
# [12] = biological target: Calcium and integrin-binding protein 1 (Homo sapiens) (UniProt Q99828); experiment: Validation qHTS for Identification of Calcium Integrin Binding protein 1 (CIB1) Competitor (AID 1508618); details: CIB1-GST / FITC-alphaIIb peptide fluorescence polarization; series mostly up to 114 µM
# Calcium and integrin-binding protein 1 (Homo sapiens), sequence (Q99828 whole entry, looked up): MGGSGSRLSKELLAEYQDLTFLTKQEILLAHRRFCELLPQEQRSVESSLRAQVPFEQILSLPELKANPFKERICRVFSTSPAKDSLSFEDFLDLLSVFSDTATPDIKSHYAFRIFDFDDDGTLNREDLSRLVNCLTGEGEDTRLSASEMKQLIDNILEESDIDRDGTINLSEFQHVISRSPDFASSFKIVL
# In short: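 CIB1-GST (1 uM final) incubated 15 min at room temperature with compounds (up to 114 uM), then FITC-labelled alphaIIb peptide (100 nM) added. FP read (Ex 480/Em 540) after 15 min, pH 7.4 buffer containing 5 mM CaCl2.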
# [13] = biological target: DNA repair nuclease/redox regulator APEX1 (Homo sapiens) (UniProt P27695); experiment: qHTS Validation Assay for Inhibitors of the Human Apurinic/apyrimidinic Endonuclease 1 (APE1) (AID 1705;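 further: TAMRA fluorescence gain over two minutes as APE1 cuts a quenched THF abasic duplex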); details: purified APE1 endonuclease activity, fluorescence, titration; series mostly up to 57.1 µM
# DNA repair nuclease/redox regulator APEX1 (Homo sapiens), sequence (P27695 whole entry, looked up): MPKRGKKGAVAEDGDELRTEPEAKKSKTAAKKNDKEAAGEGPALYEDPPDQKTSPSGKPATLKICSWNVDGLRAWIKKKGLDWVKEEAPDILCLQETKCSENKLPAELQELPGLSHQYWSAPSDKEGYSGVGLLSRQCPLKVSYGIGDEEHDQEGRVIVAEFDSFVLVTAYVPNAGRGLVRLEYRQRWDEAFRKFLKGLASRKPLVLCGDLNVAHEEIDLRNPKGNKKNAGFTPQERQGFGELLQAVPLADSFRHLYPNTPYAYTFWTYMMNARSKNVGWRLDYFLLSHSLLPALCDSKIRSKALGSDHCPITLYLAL
# In short: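 qHTS, 1536-well. APE1 + cpd 15 min RT → 50 nM TAMRA/BHQ-2 THF-abasic dsDNA substrate → kinetic fluorescence, 3 reads/60 s; delta(read3−read1) = reaction progress. No-enzyme buffer = negative control.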
# [14] = biological target: Endonuclease 4 (Escherichia coli (strain K12)) (UniProt P0A6C1); experiment: Counterscreen for APE1 Inhibitors: qHTS Validation Assay for Inhibitors of Endonuclease IV (AID 1708); details: E. coli endonuclease IV, DNA cleavage fluorescence; series mostly up to 57.1 µM
# In short: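 Enzyme (2 nM) + compound, 15 min RT; add 50 nM TAMRA/BHQ-2 THF-site dsDNA; kinetic read ex525/em598, 3 reads/60 s; activity = read 3 − read 1. Buffer Tris pH 7.5, 50 mM NaCl, 2 mM MgCl2, DTT, Tween-20.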
# [15] = biological target: ATP-dependent DNA helicase Q1 (Homo sapiens) (UniProt P46063); experiment: qHTS Validation Assay for Inhibitors of RecQ-Like Dna Helicase 1 (RECQ1) (AID 2353); details: recombinant RECQ1 helicase DNA unwinding assay; series mostly up to 25.6 µM
# ATP-dependent DNA helicase Q1 (Homo sapiens), sequence (P46063 whole entry, looked up): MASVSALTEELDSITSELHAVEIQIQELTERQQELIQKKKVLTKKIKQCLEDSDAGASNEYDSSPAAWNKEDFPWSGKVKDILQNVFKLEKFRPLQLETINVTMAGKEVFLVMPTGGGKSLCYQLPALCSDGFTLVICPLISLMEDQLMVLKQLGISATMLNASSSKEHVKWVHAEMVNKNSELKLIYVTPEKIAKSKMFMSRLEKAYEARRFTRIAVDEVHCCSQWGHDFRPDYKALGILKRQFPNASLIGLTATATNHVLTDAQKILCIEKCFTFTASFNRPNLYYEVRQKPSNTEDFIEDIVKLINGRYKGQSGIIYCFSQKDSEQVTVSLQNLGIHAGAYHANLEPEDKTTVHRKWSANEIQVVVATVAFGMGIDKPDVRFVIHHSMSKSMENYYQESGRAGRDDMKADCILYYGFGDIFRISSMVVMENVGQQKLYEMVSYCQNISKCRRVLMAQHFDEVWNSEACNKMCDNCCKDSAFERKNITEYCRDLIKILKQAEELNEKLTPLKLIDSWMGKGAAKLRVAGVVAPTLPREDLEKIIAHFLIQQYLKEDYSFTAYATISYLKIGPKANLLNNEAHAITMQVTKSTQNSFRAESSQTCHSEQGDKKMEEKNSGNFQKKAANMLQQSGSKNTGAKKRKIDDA
# In short: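 RECQ1T1 50 nM; forked duplex (20 bp + 30-nt ss tails) 200 nM, ATP 2 mM final; pH 8.0, 2 mM MgCl2, 2.5 ug/ml poly(dI-dC); 15 min compound preincubation; discontinuous kinetic read over 2 h at RT.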
# [16] = biological target: Thioredoxin reductase 1, cytoplasmic (Rattus norvegicus) (UniProt O89049); experiment: qHTS Assay for Inhibitors of Mammalian Selenoprotein Thioredoxin Reductase 1 (TrxR1) (AID 488773); details: purified TrxR1 enzyme activity; Potency: inhibition; series mostly up to 57.1 µM; further: nearly all actives have a fitted effect of over 40% in size; further: potency means the concentration at half of the fitted maximal effect;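 on activity change, negative = inhibition: drop in NADPH fluorescence over an 8 min run after selenite addition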
# Thioredoxin reductase 1, cytoplasmic (Rattus norvegicus), sequence (O89049 whole entry, looked up): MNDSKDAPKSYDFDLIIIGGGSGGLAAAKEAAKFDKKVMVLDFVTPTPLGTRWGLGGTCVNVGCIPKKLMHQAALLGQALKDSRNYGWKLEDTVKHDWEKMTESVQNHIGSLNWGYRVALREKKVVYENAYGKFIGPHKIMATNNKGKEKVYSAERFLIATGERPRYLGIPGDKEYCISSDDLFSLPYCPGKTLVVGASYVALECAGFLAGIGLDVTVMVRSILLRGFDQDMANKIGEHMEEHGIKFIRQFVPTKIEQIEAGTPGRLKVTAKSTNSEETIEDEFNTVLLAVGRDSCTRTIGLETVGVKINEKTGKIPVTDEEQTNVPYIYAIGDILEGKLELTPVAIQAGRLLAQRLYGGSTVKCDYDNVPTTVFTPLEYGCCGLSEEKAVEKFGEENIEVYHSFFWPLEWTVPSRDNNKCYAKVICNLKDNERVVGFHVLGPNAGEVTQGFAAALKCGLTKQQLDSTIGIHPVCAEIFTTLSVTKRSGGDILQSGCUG
# In short: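 Inhibition is scored from the loss of NADPH fluorescence between first and last reads of an 8-min kinetic run. Selenite (400 uM) was the substrate, added after 15 min compound preincubation at room temperature.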
# [17] = biological target: Thyrotropin receptor (Homo sapiens) (UniProt P16473); experiment: qHTS Assay for Antagonists of the Thyroid Stimulating Hormone Receptor (AID 488980); details: TSHR-expressing cells, cAMP antagonist read-out; series mostly up to 57.5 µM
# Thyrotropin receptor (Homo sapiens), sequence (P16473 whole entry, looked up): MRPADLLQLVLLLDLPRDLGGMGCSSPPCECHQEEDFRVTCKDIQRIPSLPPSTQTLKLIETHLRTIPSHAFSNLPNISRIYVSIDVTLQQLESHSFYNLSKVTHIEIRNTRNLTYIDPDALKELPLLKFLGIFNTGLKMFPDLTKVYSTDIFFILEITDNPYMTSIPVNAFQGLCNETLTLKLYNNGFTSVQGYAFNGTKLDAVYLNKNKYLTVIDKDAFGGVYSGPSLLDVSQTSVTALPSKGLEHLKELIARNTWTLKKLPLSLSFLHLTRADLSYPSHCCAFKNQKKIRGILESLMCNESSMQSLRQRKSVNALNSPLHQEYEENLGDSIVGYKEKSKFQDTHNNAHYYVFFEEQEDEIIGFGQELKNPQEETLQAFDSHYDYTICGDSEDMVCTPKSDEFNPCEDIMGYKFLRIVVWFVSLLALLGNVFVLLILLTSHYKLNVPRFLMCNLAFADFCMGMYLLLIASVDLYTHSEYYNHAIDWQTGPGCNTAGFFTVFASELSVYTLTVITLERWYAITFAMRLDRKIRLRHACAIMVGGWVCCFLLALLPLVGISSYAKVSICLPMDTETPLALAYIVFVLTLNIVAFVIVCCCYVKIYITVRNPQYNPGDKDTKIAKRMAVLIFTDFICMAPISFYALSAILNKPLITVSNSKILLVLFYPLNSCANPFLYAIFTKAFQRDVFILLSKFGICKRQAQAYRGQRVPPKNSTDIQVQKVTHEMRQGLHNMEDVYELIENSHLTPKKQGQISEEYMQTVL
# In short: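 Readout is cAMP by HTRF competition between cellular cAMP and cAMP-d2 for a cryptate-labelled antibody. Antagonism was assessed in TSHR-transfected HEK293 cells stimulated with 4 nM TSH (EC80, final) in the presence of RO 20-1724.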
# [18] = biological target: Voltage-gated inwardly rectifying potassium channel KCNH2 (Homo sapiens) (UniProt Q12809); experiment: qHTS Assay for Small Molecule Inhibitors of the Human hERG Channel Activity (AID 588834); details: U2OS BacMam hERG, FluxOR thallium flux fluorescence; series mostly up to 46.1 µM;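 further: lower thallium flux fluorescence means stronger hERG block; nearly all actives have a fitted effect of over 50% in size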; further: potency means the concentration at half of the fitted maximal effect; on activity change, negative = inhibition: top concentration of the series differs between compounds
# In short: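 Step 1: BacMam hERG transduction of U2OS, 4 hrs RT. Step 2: overnight 37 °C, plate 2000 cells/well, 4 hr. Step 3: FluxOR load, compound 10 min, stimulate, read fluorescence.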
# [19] = Primary qHTS for inhibitors of La Crosse Virus (LACV) - induced cell death in SH-SY5Y cells (AID 1508616); details: SH-SY5Y LACV cytopathicity rescue, ATP luminescence, 6 d; series mostly up to 9.63 µM;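 further: top concentration of the series differs between compounds; higher means more rescue of cells from virus-induced death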
# In short: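 SH-SY5Y, 6000 cells/well; cpd via pin tool in DMSO; LACV 0.01 MOI; 6 d 37C 5% CO2; ATPLite, 5 min RT; luminescence normalized to ±virus DMSO controls.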
# [20] = Primary qHTS for small molecule stabilizers of the endoplasmic reticulum resident proteome: Secreted ER Calcium Modulated Protein (SERCaMP) assay (AID 1508630); details: SH-SY5Y GLuc-SERCaMP (Gaussia luciferase released on ER calcium loss) secretion, thapsigargin, luminescence; series mostly up to 38.4 µM
# In short: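 The SH-SY5Y reporter protocol was run at 3 concentrations up to 38.3 uM (primary) or 11 concentrations (follow-up): 16 h compound, 100 nM thapsigargin for 4 h, then extracellular luciferase luminescence.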
compound,measurement,setting,value
CC(C)n1nc(Cc2cccc3ccccc23)c2c(N)ncnc21,activity,[1],-11.5%
same,"activity change, negative = inhibition",[2],-6.43%
same,activity,[3],-28.9%
same,activity,[4],-57.3%
Cc1ccc(OCCSc2ncccn2)c(Br)c1,Potency,[5],inactive
CC[N+](CC)(CC)CC,Potency,[6],> 46 µM (inactive)
same,outcome,[7],inactive
same,outcome,[8],inactive
same,outcome,[9],inactive
same,Potency,[10],inactive
same,Potency,[11],inactive
same,outcome,[12],inactive
CN[C@@H]1C[C@H]2O[C@@](C)([C@@H]1OC)n1c3ccccc3c3c4c(c5c6ccccc6n2c5c31)C(=O)N[C@H]4O,Potency,[5],0.0303 µM (active)
Cc1cccc(/C=C/c2ccccc2)n1,Potency,[13],inactive
same,Potency,[14],inactive
same,Potency,[15],inactive
same,Potency,[16],inactive
same,outcome,[17],inactive
same,Potency,[11],inactive
same,Potency,[18],inactive
same,outcome,[19],inactive
same,outcome,[12],inactive
same,Potency,[20],inactive
COc1cc2ncnc(Sc3nnc(C)s3)c2cc1OC,Potency,[5],3.26 µM (active)
O=Nc1c(-c2c(O)[nH]c3ccccc23)[nH]c2ccccc12,Potency,[6],> 46 µM (inactive)
same,outcome,[7],inactive
same,outcome,[8],inactive
same,outcome,[9],inactive
same,Potency,[13],inactive
same,Potency,[15],inactive
same,Potency,[16],inactive
same,outcome,[17],inactive
same,Potency,[18],inactive
same,outcome,[19],inactive
S=C(Nc1ccccc1)Nc1nccs1,Potency,[6],> 46 µM (inactive)
same,outcome,[7],inactive
same,outcome,[8],inactive
same,outcome,[9],inactive
same,Potency,[13],inactive
same,Potency,[14],inactive
same,Potency,[15],inactive
same,Potency,[16],5.97 µM (active)
same,outcome,[17],inactive
same,Potency,[10],inactive
same,Potency,[18],inactive
same,outcome,[19],inactive
same,outcome,[12],inactive
CCc1ccc(/C=C2/SC(=S)NC2=O)cc1,Potency,[11],inactive
same,outcome,[19],inactive
same,Potency,[20],inactive
C1CCC(N=C(NC23CC4CC(CC(C4)C2)C3)N2CCOCC2)CC1,Potency,[6],> 46 µM (inactive)
same,outcome,[7],inactive
same,outcome,[8],inactive
same,outcome,[9],inactive
same,Potency,[13],inactive
same,Potency,[14],inactive
same,Potency,[15],inactive
same,Potency,[16],inactive
same,outcome,[17],inactive
same,Potency,[18],11.2 µM (active)
